Bioassay records deposited in PubChem BioAssay by National Center for Advancing Translational Sciences (NCATS).
Most compounds without a hit are left out; they make up all but 20% or so of the library.
Shiga toxin inh – Shiga toxin inhibition; Vero cells, Shiga toxin protein synthesis inhibition reporter; inhibition, % at 38.7 µM; actives 9.2% (n = 290,000); AID 2315; in the data active = inhibition mostly above about 28%, no sharp cut-off; inactive = mostly below about 43%; also: 0% is about no effect
Cycloheximide cs – counter-screen hit for Shiga toxin inhibitors, cycloheximide | cell reporter, cycloheximide protein synthesis inhibition counterscreen | max response, % | actives 12% (n = 300,000) | AID 2314; in the data active = max response mostly above about 13%, no sharp cut-off; inactive = mostly below about 14%; also: read at 38.3 µM for the half of the compounds with a filed dose; 0% is about no effect
HCMV inh – inhibitors of human cytomegalovirus; HFF cells, HCMV-luciferase reporter, 72 h; active compounds read low; actives 4.5% (n = 410,000); activity change, negative = inhibition, % at 57.5 µM; AID 1259415; in the data active = activity change below about -60%; inconclusive = no clear call, values can overlap the other calls; inactive = above about -39%; also: % is scaled to controls: 0 for no effect and ±100 for the full control effect
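Luciferase read-out from HCMV-luciferase-infected HFFs (MOI 1 PFU/cell) 72 h post infection at 37C; compounds added after 16 h cell attachment; activity normalized between buffer-only basal and Salinomycin (10uM) inhibitor controls.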
Pf growth 96h – P. falciparum growth inhibition at 96 hours; P. falciparum luciferase reporter growth, 96 h; Potency, µM (doses to about 28.7 µM), inactives show top-dose activity change, negative = inhibition, most hits filed as inhibitors; actives 6.9% (n = 320,000); AID 504834; also: potency is read from the fitted curve at half-maximal effect; % is scaled to controls: 0 for no effect and ±100 for the full control effect
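Luminescence readout: decreased luciferase signal marks inhibited growth of reporter-expressing P. falciparum in infected red cells (2% hematocrit, 0.05% parasitemia final), exposed to compound two generations (96 h, 37 C, 5% CO2).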
Pf growth 48h – P. falciparum growth inhibition at 48 hours (one generation); P. falciparum luciferase growth in erythrocytes, 48 h; Potency, µM (doses to about 28.7 µM), without a hit: at the top dose activity change, negative = inhibition, usual class: inhibitors; actives 5.9% (n = 310,000); also: potency is read from the fitted curve at half-maximal effect; % is scaled to controls: 0 for no effect and ±100 for the full control effect
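Growth was read as firefly luciferase luminescence after a 48 h, 37 C, 5% CO2 exposure of compounds to reporter-bearing P. falciparum cultures (0.1% parasitemia, 2% hematocrit final) in Albumax-supplemented RPMI 1640.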
* hit, by the source's call; i = inactive; ? = inconclusive; · = no result shown; + = active, no number; ! = not confirmed by another sample; [ ] = another dose, or the depositor's remark. Unless noted, calls follow the shape of the dose curve; as a rule, active = well fitted inhibition curve with a large enough effect; inconclusive = small, poorly fitted or top-dose-only effect, or another doubt; inactive = no such curve, though single readings can be large or run the other way.

SMILES | Shiga toxin inh | Cycloheximide cs | HCMV inh | Pf growth 96h | Pf growth 48h
OCC1CCCCN1CC(O)COC(c1ccc(F)cc1)c1ccc(F)cc1 (stereo not given) | 1 | 8 | -19 | ? | 9.3µM*
CCCCn1cnc2sc(-c3ccccc3)cc2c1=O | 98* | 38* | 54 | i | 102%
CN(C)S(=O)(=O)c1ccc(-c2cn3ccccc3n2)cc1 | 65* | 35* | 3 | 5% | ·
CCc1ccc(C(=O)Cn2ncc(Cl)c(Cl)c2=O)cc1 | 24 | 17* | -107* | 58% | 2%
CCOc1ccc(Cl)cc1-c1cc(C(=O)NCCc2ccncc2)[nH]n1 | · | · | 6 | · | ·
CC(C)(C)C(=O)Nc1ccc(N=Nc2ccccc2)cc1 | -2 | 1 | -62* | 56% | 27%
Cc1cc(NC(=O)/C=C/c2cccc(Cl)c2)n(-c2nc3ccccc3[nH]2)n1 | + | 66* | -38 | ? | ?
COc1cccc(NC(=O)CCc2nc(-c3ccc(C(C)(C)C)cc3)no2)c1 | · | · | -82* | · | ·
COc1ccc(N2CC(C(=O)Nc3nccs3)CC2=O)cc1 (stereo not given) | -21 | -4 | -78* | -52% | 11%
C/C(=N/NC(=O)c1cccs1)c1ccc(NC(=O)COc2ccc(Cl)cc2)cc1 | 79* | 36* | -14 | 2%[5.75 µM] | 0%
CCn1nc(C)c(CNC(=O)c2cc(COc3ccc(F)cc3Cl)on2)c1C | 21 | 6 | -85* | -20% | -22%
CC(C)c1ccc(C(=O)NCCCN2CCN(CCCNC(=O)c3ccc(C(C)C)cc3)CC2)cc1 | -8 | -5 | -80* | ? | ?
C=CCOc1ccccc1CNCc1cccnc1 | -15 | 4 | 2 | 32% | 1%
O=C(O)CCC(=O)OCCN(Cc1ccc(Oc2ccc([N+](=O)[O-])cc2)cc1)C(=O)C(Cl)Cl | · | · | -9 | · | ·
CC(=NNc1ccc([N+](=O)[O-])cn1)c1ccccc1 | · | · | 2 | · | ·
OC1c2cc(Br)ccc2N=C2CCCN21 (stereo not given) | -17 | -4 | -100* | 10µM* | 8.3µM*
Cc1ccc(-c2noc(C3CCN(S(C)(=O)=O)CC3)n2)o1 | 80* | 20* | 36 | -28% | 84%
COc1cccc(C(=O)Nc2cccc(-c3nnc(-c4ccccc4)o3)c2)c1 | · | · | 4 | · | ·
O=C(O)c1cccc(N2C(=O)c3ccc(C(=O)c4cccc([N+](=O)[O-])c4)cc3C2=O)c1 | 35 | -2 | -21 | -4% | 7%
COc1ccc(NC(=O)/C=C/c2ccc(Br)o2)cn1 | 86* | 20* | ? | 9% | 63%
COc1ccccc1CC(=O)N1CCOCC1 | · | -2 | 10 | -27% | -1%
Cc1cc(C)c2c(n1)sc1c(O)cc(=O)[nH]c12 | 6 | -1 | 0 | 7.4µM* | 18%
Cn1c(NCC2CCCCC2)nc2cc(-c3ccsc3)sc2c1=O | · | · | 5 | · | ·
Cc1cc(-c2ccc(S(=O)(=O)Nc3ccccc3C)cc2)on1 | · | · | 5 | · | ·
O=C(Nc1ccc(N2CCCCC2)c(S(=O)(=O)Nc2ccccc2Cl)c1)c1cccnc1 | · | · | -29 | · | ·
SMILES | Shiga toxin inh | Cycloheximide cs | HCMV inh | Pf growth 96h | Pf growth 48h
O=C(NC(Cc1ccccc1)c1nc2ccccc2[nH]1)c1ccc(Cl)c([N+](=O)[O-])c1 (stereo not given) | 4 | 1 | 26 | ? | -19%
CCOC(=O)N1CCC(NC(=O)c2cnn(-c3ccc(C)cc3C)c2C2CCN(C(=O)OC(C)(C)C)CC2)CC1 | · | · | 12 | · | ·
Cc1cccc(-c2oc3ccccc3c2C#CCCO)c1 | 10 | 1 | -17 | -12% | -2%
CCC(C)Sc1nnc(CSc2nc3nc(C)cc(C)n3n2)o1 (stereo not given) | -12 | -3 | -8 | ? | 16%
NS(=O)(=O)c1ccc(O)c(NC(=O)c2ccc([N+](=O)[O-])cc2)c1 | 68 | 22* | 29 | ? | -54%
CC(=O)NCCc1ccc(C(=O)Cn2cnc3ccccc3c2=O)cc1 | 78* | 79* | 53 | 24% | 44%
COCCNC(=O)c1cc(-c2cccs2)on1 | 101* | 34* | -29 | 11% | 109%
Cc1cccc(CNC(=O)C2CCCN(S(=O)(=O)c3cn(C)cn3)C2)c1 (stereo not given) | · | · | 24 | · | ·
Cc1ccccc1N(CC(=O)NCc1ccco1)C(=O)CCC(=O)Nc1nccs1 | 24 | -4 | ? | ? | -19%
CC(NC(=O)c1cc(COc2c(F)cccc2F)on1)c1cnn(-c2ccccc2)c1 (stereo not given) | 76* | 25* | 3 | ? | 3%
O=[N+]([O-])c1ccc(NC2CCCC2)cc1 | -22 | 13 | 7 | 15% | 5%
CC(C)(CO)Nc1nc(Cl)nc(NC2CCCCC2)n1 | 27 | 20* | 15 | -4% | 16%
COc1ccc(C(=O)C2CCCN(C(=O)CCc3scnc3C)C2)c(C)c1 (stereo not given) | 92* | 47* | -76* | 260% | 2.3µM*
COc1ccc(NC(C#N)c2ccccc2OCc2ccccc2)cc1 (stereo not given) | -2 | 1 | 10 | 47% | 4%
COC(=O)Cn1c(=O)c2c(nc3n2CCCN3CCc2ccccc2)n(C)c1=O | -4 | -3 | -64* | ? | -14%
COc1ccc(-c2csc3ncnc(Nc4cc(OC)cc(OC)c4)c23)cc1 | · | · | -25 | · | ·
CC(=O)Nc1ccc(-c2csc(NC(=O)Cc3ccccc3F)n2)cc1 | 23 | 14 | 34 | 108% | 27%
COc1ccc(NC(=O)Nc2cnccn2)cc1 | 48* | 36* | -20 | 68% | 61%
Cc1cccc(C)c1NC(=O)CCSCCc1ccccn1 | · | · | 10 | · | ·
O=C(Nc1cccc2ccccc12)c1ccc([N+](=O)[O-])cc1 | 21 | 14* | -14 | 7.4µM* | 27%
NC(=O)OC[C@H](O)COc1ccc(Cl)cc1 | · | · | · | 6%[12.8 µM] | -1%[12.8 µM]
COc1cc(/C=C2/SC(=O)N(CC(=O)N3CCCC3)C2=O)ccc1Oc1ccc([N+](=O)[O-])cn1 | 1 | 1 | ? | ? | ?
CCNS(=O)(=O)c1ccc(C(=O)OCc2cc(=O)oc3cc(OC)ccc23)cc1 | -6 | -4 | 11 | 0% | -5%
CCN(CC)CCCN1C(=O)c2oc3ccccc3c(=O)c2C1c1cc(OC)ccc1OC (stereo not given) | -11 | 0 | -22 | 2% | ?
O=C(CCCO)NNc1c2ccccc2nc2ccccc12 | -2 | -3 | -21 | 1.3µM* | 1.5µM*
SMILES | Shiga toxin inh | Cycloheximide cs | HCMV inh | Pf growth 96h | Pf growth 48h
COc1ccccc1N(/N=C1\Sc2ccccc2C1=O)C(C)=O | 60* | 24* | -36 | -21% | -9%
COc1ccc(OC)c(C2=Nn3c(nnc3-c3ccccc3O)SC2)c1 | 1 | 4 | · | · | ·
COCc1cc(C)nc(NC2CCCCC2)c1C#N | -4 | 5 | -24 | -27% | 3.7µM*
COc1ccc(C2NC(c3ccc(OC)cc3)C(c3ccccc3)C(=O)C2c2ccccc2)cc1 (stereo not given) | 4 | -1 | -15 | 10µM* | 12µM*
COc1cc(C(c2c(C(=O)O)[nH]c3ccccc23)c2c(C(=O)O)[nH]c3ccccc23)ccc1OCc1ccccc1 | · | -1 | 5 | 13µM* | 0%
CCOC(=O)c1c(NC(C)=O)sc2c1CCN(Cc1ccccc1)C2 | 2 | -4 | 21 | ? | 43%
C[n+]1ccccc1/C=N/O | -17 | -2 | -7 | ? | -4%
COc1ccccc1N1CCN(C(=O)c2noc(C(C)C)c2[N+](=O)[O-])CC1 | -4 | -5 | · | 13µM* | 0%
